Measurements from PubChem BioAssay (NCATS).
Results filed as inconclusive are left out. Entries that show only a call come without a potency. Calls of active or inactive are those of the source. Calls come from the whole dose curve; tested in HEK293 reporter line.

Experiment: qHTS for Inhibitors of the Functional Ribonucleoprotein Complex (vRNP) of Lassa (LASV) Arenavirus: LASV Primary Screen - GLuc reporter signal (AID 1347082); note: nearly all actives have a fitted effect of over 60% in size
Settings: LASV minigenome vRNP, Gaussia luciferase reporter; series mostly up to 57.5 µM
Potency is the fitted concentration of half-maximal effect.

Row | Compound | Potency
1 | CCCCCCCCCCCCCCCC[N+](C)(C)Cc1ccccc1 | inactive
2 | CCCOc1ccc2nc(NC(=O)OC)[nH]c2c1 | inactive
3 | CCOC(=O)c1ccc(C#Cc2ccc3c(c2)C(C)(C)CCS3)nc1 | inactive
4 | CC(NCCC(c1ccccc1)c1ccccc1)c1ccccc1 (centres undefined) | inactive
5 | COc1ccc(OC(=O)N(CC(=O)O)Cc2ccc(OCCc3nc(-c4ccccc4)oc3C)cc2)cc1 | inactive
6 | CCOC(=O)OC(C)OC1=C(C(=O)Nc2ccccn2)N(C)S(=O)(=O)c2ccccc21 (centres undefined) | inactive
7 | O=c1[nH]c2ccccc2n1CCCN1CCN(C(c2ccccc2)c2ccccc2)CC1 | inactive
8 | O=C(O)c1cccc(-c2noc(-c3ccccc3F)n2)c1 | inactive
9 | COc1cc(N)c(Cl)cc1C(=O)NC1CCN(CCCOc2ccc(F)cc2)CC1OC (centres undefined) | inactive
10 | COC[C@@H](c1ccc(C(F)(F)F)cc1)N1CCN(C2(C)CCN(C(=O)c3c(C)ncnc3C)CC2)C[C@H]1C | inactive
11 | O=C(CCCN1CCN(c2ccc(F)cc2)CC1)NC1c2ccccc2CSc2ccccc21 (centres undefined) | 24.3 µM (active)
12 | O=C1OC2(c3ccccc31)c1cc(I)c(O)c(I)c1Oc1c2cc(I)c(O)c1I | inactive
13 | CCCCOc1ccc(CC(=O)NO)cc1 | inactive
14 | N[C@@H](Cc1cc(I)c(O)c(I)c1)C(=O)O | inactive
15 | CN1CCC(Nc2ncc3ncnc(Nc4ccc(F)c(Cl)c4)c3n2)CC1 | inactive
16 | COc1ccc(CCN2CCC(Nc3nc4ccccc4n3Cc3ccc(F)cc3)CC2)cc1 | inactive
17 | O=Cc1ccc(O)c(O)c1O | inactive
18 | O=c1[nH]c(=O)n([C@H]2C[C@H](O)[C@@H](CO)O2)cc1C(F)(F)F | inactive
19 | O=C(Nc1ccc([N+](=O)[O-])cc1Cl)c1cc(Cl)ccc1O | inactive
20 | COC(=O)C1=C(C)NC(C)=C(C(=O)OCCCN2CCC(c3ccccc3)(c3ccccc3)CC2)C1c1cccc([N+](=O)[O-])c1 (centres undefined) | inactive

Row | Compound | Potency
21 | CN(C)CCN(Cc1ccc(Cl)cc1)c1ccccn1 | inactive
22 | CN(C)CCCOc1nn(Cc2ccccc2)c2ccccc12 | inactive
23 | COc1cc(N)c(Cl)cc1C(=O)NC1CCN(Cc2ccccc2)CC1 | inactive
24 | CN(C)CC/C=C1\c2ccccc2Sc2ccc(Cl)cc21 | inactive
25 | c1ccc(CC2=NCCN2)cc1 | inactive
26 | CC(=O)N(CC(=O)N(C)C)c1ccccc1 | inactive
27 | CCOC(=O)Nc1ccc(NCc2ccc(F)cc2)nc1N | inactive
28 | CC1(C)O[C@@H]2C[C@H]3[C@@H]4CCC5=CC(=O)CC[C@]5(C)[C@@]4(F)[C@@H](O)C[C@]3(C)[C@]2(C(=O)CCl)O1 | inactive
29 | C=C[C@@]1(C)CC(=O)[C@]2(O)[C@@]3(C)[C@@H](O)CCC(C)(C)[C@@H]3[C@H](O)[C@H](OC(C)=O)[C@@]2(C)O1 | inactive
30 | O=C(NOCC1CC1)c1ccc(F)c(F)c1Nc1ccc(I)cc1Cl | inactive
31 | O=S(=O)(O)NC1CCCCC1 | inactive
32 | CC/C(=C(/CC)c1ccc(O)cc1)c1ccc(O)cc1 | inactive
33 | C[C@@H]1CN(CCCn2c3ccccc3c3ccccc32)C[C@H](C)N1 | inactive
34 | CN1CCC(=C2c3ccccc3CC(=O)c3sccc32)CC1 | inactive
35 | CC(CNC1CCCCC1)OC(=O)c1ccccc1 (centres undefined) | inactive
36 | CN1CCC(=C2c3ccccc3CCc3cccnc32)CC1 | inactive
37 | CCO[C@@H]1O[C@H](C(COCc2ccccc2)OCc2ccccc2)[C@H](OCc2ccccc2)[C@H]1O (some centres undefined) | inactive
38 | O=C(CS)Nc1ccccc1 | inactive
39 | CCOC(=O)[C@H](CCc1ccccc1)N[C@@H](C)C(=O)N(CC(=O)O)C1Cc2ccccc2C1 | inactive
